This is an account of results in PubChem BioAssay (Tox21).

“And” between values parts separate entries of the source, which are not always exact repeats. Equal values may be shown once. Records with an inconclusive call do not appear. Values without a mark were called inactive. The source made the active and inactive calls. Calls follow the shape of the dose curve; as a rule, active = well fitted curve in the direction sought with a large enough effect in the repeat runs; inconclusive = weak or mixed curves; inactive = no such curve, though single readings can be large; an effect the other way counts as inactive or inconclusive.

Assay [1] in a line: qHTS RealTime-Glo MT Cell Viability Assay in HepG2 cells - 40 hour (AID 1224870). Also: nearly all actives have a fitted effect of over 50% in size. In short, it runs like this:
(§1)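 HepG2 cells (600/well) mixed with RealTime-Glo MT reagent, settled 5 h at 37 C/5% CO2 before compound addition. Nonlytic NanoLuc luminescence from viable-cell prosubstrate reduction read repeatedly during 40 h treatment at 37 C.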
Background: qHTS replaces the single test concentration by a dilution series.

A short description of assay [2]: A CellTox Green Cytotoxicity Assay to monitor cytotoxicity in HEK293 cells - 40 hour (AID 1224871). Also: nearly all actives have a fitted effect of over 45% in size. Also: potency is read from the fitted curve at half-maximal effect. In a few lines:
(§2)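 Nonlytic real-time cytotoxicity: HEK293 + CellTox Green reagent plated, 5 h preincubation, pintool compound addition (23 nL in DMSO), 37 C for 40 h, fluorescence measured at successive time points.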

The nature of assay [3]: qHTS RealTime-Glo MT Cell Viability Assay in HEK293 cells - 16 hour (AID 1224872). Also: top concentration of the series differs between compounds; nearly all actives have a fitted effect of over 50% in size. In short, it runs like this: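 HEK293 cells were seeded at 600 cells/well together with NanoLuc luciferase and cell-permeant prosubstrate, preincubated 5 h at 37 C/5% CO2, then given compound in DMSO by pintool. Luminescence from viable-cell prosubstrate reduction was read repeatedly over 40 h.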

Assay [4] can be described thus: qHTS RealTime-Glo MT Cell Viability Assay in HepG2 cells - 8 hour (AID 1224873). Also: nearly all actives have a fitted effect of over 55% in size. In short, it runs like this: as §1
The nature of assay [5]: qHTS RealTime-Glo MT Cell Viability Assay in HEK293 cells - 40 hour (AID 1224874). Also: nearly all actives have a fitted effect of over 50% in size. As to conditions: RealTime-Glo luminescence; max response: stronger effect = lower value. In short, it runs like this: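 Cells were seeded together with NanoLuc luciferase and a prosubstrate that viable cells reduce to a luciferase substrate. After a 5 h incubation at 37 C/5% CO2, compounds were added and luminescence was measured repeatedly during 40 h of treatment.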

Assay [6] can be described thus: A CellTox Green Cytotoxicity Assay to monitor cytotoxicity in HEK293 cells - 24 hour (AID 1224875). Also: nearly all actives have a fitted effect of over 45% in size. Also: potency is read from the fitted curve at half-maximal effect. As to activity change: series mostly up to about 77 µM. In short, it runs like this: as §2
Assay [7] in a line: A CellTox Green Cytotoxicity Assay to monitor cytotoxicity in HepG2 cells - 16 hour (AID 1224876). Also: nearly all actives have a fitted effect of over 45% in size. Also: potency is read from the fitted curve at half-maximal effect. In short, it runs like this: (§3)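 Read-out is fluorescence of a cyanine dye excluded from live cells that stains DNA of dead HepG2 cells, with signal proportional to cytotoxicity. Plates were read at 0, 8, 16, 24, 32 and 40 h after compound addition.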
A short description of assay [8]: qHTS RealTime-Glo MT Cell Viability Assay in HepG2 cells - 32 hour (AID 1224877). Also: nearly all actives have a fitted effect of over 55% in size. In short, it runs like this:
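HepG2 cells were seeded at 600 cells/well together with NanoLuc luciferase and a cell-permeant prosubstrate, preincubated 5 h at 37 C/5% CO2, then pin-dosed with compounds in DMSO. Nonlytic luminescence from viable cells was read at each time point.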

Assay [9] can be described thus: A CellTox Green Cytotoxicity Assay to monitor cytotoxicity in HepG2 cells - 24 hour (AID 1224878). Also: nearly all actives have a fitted effect of over 45% in size. Also: potency is read from the fitted curve at half-maximal effect. In short, it runs like this: as §3
A short description of assay [10]: A CellTox Green Cytotoxicity Assay to monitor cytotoxicity in HepG2 cells - 40 hour (AID 1224879). Also: nearly all actives have a fitted effect of over 40% in size. Also: potency is read from the fitted curve at half-maximal effect. In a few lines:
as §3
% is scaled to controls: 0 for no effect and ±100 for the full control effect.

`Cc1c(O)cccc1O`: the Potency result in assay [1], in [2], in [3], in assay [4], in assay [6] and in [7] was “inactive” each time. Further, the Potency entry in assay [8], in [9] and in assay [10] was “inactive” throughout. The max response in assay [5] is 1.57%.
As for `CC(=O)c1ccccc1O`, the Potency result in [1], in [2], in [3], in [4], in [6] and in assay [7] was “inactive” throughout. For the same compound, the Potency result in assay [8], in [9] and in [10] was “inactive” throughout. Moreover, the max response in [5] was 9.04%.
On to `C=CCCCCCCCCC=O`, for which the Potency result in assay [1], in [2], in [3], in assay [4], in assay [6] and in assay [7] was “inactive” each time. The Potency entry in assay [8], in assay [9] and in assay [10] was “inactive” each time. Also, the max response in assay [5] was -1.95%.
For `CC/C=C\CC/C=C/CO`, the Potency result in [1], in assay [2], in assay [3], in assay [4], in assay [6] and in assay [7] was “inactive” each time. Moreover, the Potency result in [8], in assay [9] and in [10] was “inactive” throughout. Further, in assay [5], the max response is 6.89%.
Take `N[C@H](C(=O)O)c1ccc(O)cc1`: the activity change, negative = cytotoxic in assay [1] was 1.99% [at 15.8 µM]; in assay [8], 3.27% [at 15.8 µM]. Besides, the Potency result in assay [2] was “inactive”. For the same compound, the activity change, negative = cytotoxicity in [3] is 4.17% [at 15.8 µM]. For the same compound, the viability change, negative = cytotoxic in [4] is 0.244% [at 15.8 µM]. The max response in assay [5] is 2.28%. Moreover, the activity change in [6] is 0.19% [at 15.8 µM, stronger effect = higher value]. Also, the cytotoxicity increase was -12.1% [at 15.8 µM] in assay [7] and -4.58% [at 15.8 µM] in [10]. In addition, in [9], the cytotoxicity was -8.13% [at 15.8 µM].
With `O=S(O)CO`, the Potency result in assay [1], in assay [2], in [3], in assay [4], in [6] and in assay [7] was “inactive” throughout. The Potency entry in assay [8] and in [10] was “inactive” each time. Further, the max response in assay [5] is 10.1%.
Regarding `CC(=O)CC(C)(C)C1CCCCC1`, the Potency result in assay [1], in assay [2], in assay [3], in assay [4], in assay [6] and in [7] was “inactive” in each case. The Potency result in assay [8] and in assay [10] was “inactive” throughout. Further, the max response in assay [5] was 9.93%.
Turning to `CCC=O`, the Potency entry in assay [1], in assay [2], in [3], in [4], in assay [6] and in assay [7] was “inactive” throughout. Also, the Potency result in [8] and in assay [10] was “inactive” each time. Further, in assay [5], the max response is 5.02%.
On to `Cc1ccc(=O)n(-c2ccccc2)c1`, for which the Potency entry in assay [1], in assay [2], in assay [3], in assay [4], in assay [6] and in assay [7] was “inactive” throughout. Further, the Potency result in assay [8] and in assay [10] was “inactive” each time. The max response in [5] was 1.08%.
With `COC(=O)c1cc(C(=O)OC)cc(S(=O)(=O)O)c1`, the Potency entry in [1], in assay [2], in assay [3], in assay [4], in assay [6] and in assay [7] was “inactive” in each case. The Potency result in assay [8] and in assay [10] was “inactive” each time. Besides, the max response in assay [5] is -1.13%.
Regarding `OC1CCCCC1c1ccccc1` (stereo not given), the Potency result in [1], in [2], in assay [3], in assay [4], in [6] and in [7] was “inactive” throughout. Moreover, the Potency entry in assay [8], in assay [9] and in [10] was “inactive” in each case. In addition, the max response in assay [5] is 3.62%.
Regarding `CCO/C([O-])=N/c1c[n+](N2CCOCC2)no1`, the Potency entry in [1], in assay [2], in assay [3], in [4], in [6] and in [7] was “inactive” throughout. In addition, the Potency entry in assay [8] and in [10] was “inactive” throughout. For the same compound, the max response in [5] was 5.08%.
For the compound `O=C1CCCC(=O)C1`, the Potency result in [1], in assay [2], in assay [3], in [4], in assay [6] and in assay [7] was “inactive” in each case. The Potency result in [8], in [9] and in assay [10] was “inactive” each time. Also, in assay [5], the max response was 1.44%.
Take `CN(C)CCCSc1ccccc1NC(=O)/C=C/c1ccccc1`: the Potency entry in [1], in [3], in [4] and in assay [8] was “inactive” each time. Moreover, the Potency was 19 µM (active) in [2]; 19 µM (active) in assay [6]; 21.3 µM (active) in assay [7]; 19 µM (active) in [9]; 19 µM (active) in assay [10]. For the same compound, the max response in assay [5] was -11.2%.
Turning to `CC(=O)OC/C=C(\C)CC/C=C(\C)CCC=C(C)C`, the Potency result in assay [1], in assay [2], in assay [3], in assay [4], in assay [6] and in assay [7] was “inactive” in each case. Further, the Potency entry in assay [8], in [9] and in assay [10] was “inactive” throughout. The max response in [5] was 12.3% and 2.35%.
For the compound `O=C(O)CCCl`, the Potency entry in [1], in [2], in assay [3], in assay [4], in assay [6] and in assay [7] was “inactive” each time. Further, the Potency result in [8] and in assay [10] was “inactive” in each case. Also, in assay [5], the max response is 13%.
For the compound `CC/C=C\CC/C=C/C(OCC)OCC`, the Potency entry in [1], in assay [2], in assay [3], in assay [4], in assay [6] and in assay [7] was “inactive” throughout. The Potency entry in assay [8], in assay [9] and in assay [10] was “inactive” throughout. Moreover, the max response in [5] is 11.7%.
Consider `ClC(Cl)(Br)Br`, for which the Potency entry in assay [1], in assay [2], in [3], in [4], in [6] and in assay [7] was “inactive” each time. Moreover, the Potency entry in assay [8], in assay [9] and in assay [10] was “inactive” throughout. The max response in assay [5] was -1.43%.
Regarding `NS(=O)(=O)c1ccc(C(=O)O)cc1`, the Potency result in assay [1], in assay [2], in assay [3], in assay [4], in [6] and in assay [7] was “inactive” throughout. The Potency result in assay [8] and in assay [10] was “inactive” in each case. Moreover, the max response in [5] is -0.921%.
`COc1cc(C(=O)N2CCCCCCC2)cc(OC)c1OC`: the Potency entry in assay [1], in assay [2], in [3], in assay [4], in [6] and in assay [7] was “inactive” throughout. For the same compound, the Potency entry in assay [8] and in [10] was “inactive” in each case. The max response in assay [5] was 9.63%.
Take `CN(C(=O)c1c(O)c2ccccc2n(C)c1=O)c1ccccc1`: the Potency entry in [1], in [2], in assay [3], in assay [4], in [6] and in [7] was “inactive” throughout. Besides, the Potency result in assay [8] and in assay [10] was “inactive” in each case. Besides, in assay [5], the max response was 9.26%.
For `CCOC(=O)C(=O)OCC`, the Potency result in [1], in [2], in assay [3], in assay [4], in assay [6] and in [7] was “inactive” in each case. For the same compound, the Potency result in assay [8], in [9] and in assay [10] was “inactive” each time. In addition, the max response in assay [5] is 6.27%.
Take `Cc1cccn2c(=O)c(-c3nnn[nH]3)cnc12`: the activity change, negative = cytotoxic in assay [1] is 2.03% [at 15.8 µM]; in assay [8], 3.38% [at 15.8 µM]. The Potency result in assay [2] is “inactive”. Also, the activity change, negative = cytotoxicity in assay [3] was 2% [at 15.8 µM]. The viability change, negative = cytotoxic in assay [4] was -11% [at 15.8 µM]. In addition, the max response in [5] was 1.37%. In assay [6], the activity change was 11.9% [at 15.8 µM, stronger effect = higher value]. In addition, the cytotoxicity increase in assay [7] was 6.14% [at 15.8 µM]; in assay [10], 1.54% [at 15.8 µM]. Further, the cytotoxicity in [9] was 3.1% [at 15.8 µM].
